This note sets out measurements from PubChem BioAssay (EPA / NIEHS).

The source made the active and inactive calls. How the source made its calls: active means hit-call score of the fitted dose curve at least 0.9, where 1 is the maximum; inactive means score below 0.9.

Sequence of CCAAT/enhancer-binding protein beta (Homo sapiens) (P17676 whole entry, looked up): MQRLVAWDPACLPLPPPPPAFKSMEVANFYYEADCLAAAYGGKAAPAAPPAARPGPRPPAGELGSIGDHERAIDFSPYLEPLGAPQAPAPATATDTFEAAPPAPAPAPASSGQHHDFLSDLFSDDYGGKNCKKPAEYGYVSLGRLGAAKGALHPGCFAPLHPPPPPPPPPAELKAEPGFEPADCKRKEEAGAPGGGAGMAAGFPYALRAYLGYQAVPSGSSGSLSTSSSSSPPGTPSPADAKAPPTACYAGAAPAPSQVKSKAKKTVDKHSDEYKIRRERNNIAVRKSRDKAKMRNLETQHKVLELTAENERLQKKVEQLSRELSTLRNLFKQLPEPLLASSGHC

This experiment addresses CCAAT/enhancer-binding protein beta (Homo sapiens) (UniProt P17676). The experiment in a line: ATG_C_EBP_CIS: Attagene CIS-FACTORIAL HepG2 Assay for human CCAAT/Enhancer Binding Protein (C/EBP) beta (AID 2282927). The note with it: HepG2 Attagene cis-factorial transcription factor reporter; actives raise or lower the signal. The method, boiled down: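 HepG2 transiently transfected with multiplexed reporter units under cis-regulatory promoters reporting endogenous C/EBPb activity. After 24 h exposure, reporter mRNA assayed by RT-PCR, fluorescent labelling, HpaI digestion and capillary electrophoresis; bidirectional fitting versus DMSO.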
Turning to `COCCOCCOCCOCCOC`, the result was inactive. `N=c1ccn2c(n1)O[C@H]1[C@H](O)[C@@H](CO)O[C@H]12`: the result was inactive. Consider `O=C1CCCCCCCCCCC(=O)OCCO1`, for which the result was inactive. Turning to `CCCCC/C=C\C/C=C\CCCCCCCC(=O)OC`, the outcome was inactive.

On to `O=C(Oc1ccccc1)c1ccc2ccccc2c1O`, for which the result was inactive. Consider `O=CC1CC1`, for which the result was inactive. In the case of `CCOC(=O)Cc1cccc2ccccc12` it was “inactive”; in that of `CC1(C)S[C@@H]2[C@H](NC(=O)COc3ccccc3)C(=O)N2[C@H]1C(=O)O`, “inactive”; in that of `[Cl][In]([Cl])[Cl]`, “inactive”.

For the compound `CCCCCCOC(=O)C(C)CC` (stereo not given), the result was inactive. Turning to `CCO[Si](CCCN=C=O)(OCC)OCC`, the outcome was inactive. Turning to `CCCCCCCCCCCCCCCCCC#N`, the outcome was inactive. Turning to `Cc1ccc(C2OC[C@@H]3OC(c4ccc(C)cc4)O[C@H]([C@H](O)CO)[C@@H]3O2)cc1` (stereo not given in full), the outcome was inactive. On to `O=C(c1ccc(O)cc1)c1ccc(O)cc1O`, for which the outcome was inactive.

Turning to `CCCOC(=O)CCCCC(=O)OCCC`, the result was inactive.

Regarding `O=C1C=CC(=O)O1`, the result was inactive. Take `O=S1(=O)OC(c2ccc(O)cc2)(c2ccc(O)cc2)c2ccccc21`: the result was inactive. On to `[Cl][Bi]([Cl])([c]1ccccc1)([c]1ccccc1)[c]1ccccc1`, for which the result was inactive. In the case of `COC(=O)/C=C\C(=O)O` it was “inactive”; in that of `CC(=O)c1ccc2c(c1)CCCC2`, “inactive”. `OCCN(CCO)c1ccccc1`: the result was inactive.

`c1ccc2c(c1)ccc1cc3c(ccc4ccccc43)cc12`: the outcome was inactive. On to `NCCCN1CCN(CCCN)CC1`, for which the outcome was inactive. As to `COc1cc(NC(=O)CC(C)=O)c(OC)cc1Cl`, the outcome was inactive. For `O=c1[nH]nc(-c2ccc([N+](=O)[O-])o2)o1`, the result was inactive.
